According to PubChem BioAssay AID504444 (National Center for Advancing Translational Sciences (NCATS), 2011):
Among all 360,000 compounds or so, about 7,500 (2.1%) were called active. A call without a number means that no potency is given here. About 20% were inconclusive and are not listed. Calls follow the shape of the dose curve; as a rule, active = well fitted inhibition curve with a large enough effect; inconclusive = small, poorly fitted or top-dose-only effect, or effect the other way; inactive = flat fitted curve, though single readings scatter. Only a selection was taken, and actives are over-represented in it overall.

experiment: Nrf2 qHTS screen for inhibitors; conditions: A549 ARE-Fluc reporter, luciferase luminescence, 18-24 h; series mostly up to 46 µM; also: nearly all actives have a fitted effect of over 60% in size
Excerpt: NIH Molecular Libraries Probe Production Network [MLPCN]
NIH Chemical Genomics Center [NCGC]
Assay Provider: Shyam Biswal, Johns Hopkins University
Nrf2 is a transcription factor that maintains cellular redox homoestasis and protects cells from xenobiotics. Nrf2 binds to the antioxidant response element (ARE) to induce gene expression of a broad spectrum of genes that encode for antioxidants. […] Finding a small molecule that act as an inhibitor of Nrf2 function would represent a novel therapeutic target that could lead to improvement in survival of patients undergoing chemo- and/or radio- therapy.
This is the Nrf2 activity measured in the luminescent read.
1. Shibata, T., et al., Genetic Alteration of Keap1 Confers Constitutive Nrf2 Activation and Resistance to Chemotherapy in Gallbladder Cancer. Gastroenterology, 2008.
2. Sjoblom, T., et al., The consensus coding sequences of human breast and colorectal cancers. Science, 2006. 314(5797): p. 268-74.
NCGC Assay Protocol Summary:
A concentration-response assay was performed with A549 ARE_Fluc cells which are suspended in 5% FBS OPTI-MEM. Five uL were dispensed into 1536-well white TC-treated plate using the Kalypsys dispenser to achieve a density of 5000 cells/well in all columns except column 1. The plate is incubated at 37deg C at 5% CO2 for 2 hours before 23 nL of compounds are added with the Kalypsys pin tool equipped with a 1,536-pin array containing 10-nL slotted pins (FP1S10, 0.457-mm diameter, 50.8 mm long; V&P Scientific). The control compounds Budesonide and Staurosporine are both added at a concentration of 2mM and Budesonide is also added as a 1:10 titration, starting at 200uM, to achieve dose-response. After an 18-24 hour incubation at 37deg C at 5% CO2, 5ul of medium is added to column 1. Afterwards 1ul of 5x of CellTiter-Fluor (Promega) is added to every well. The plate is then incubated at 37deg C at 5% CO2 for 30 minutes before they are read on the ViewLux (Perkin Elmer) for a fluorescent read Ex=405(10)/Em=525(10) for a 3 second exposure, 2x binning, and high gain. Then 3 uL of 3x BugLite is dispensed into all wells and the plate is incubated at ambient room temperature for 15 minutes. Afterwards another ViewLux read is performed using the clear filter to get a luminescent read with the settings of 40 second exposure, 2x binning, and high gain. Cytotoxicity is assessed through the first fluorescent read and then biochemical activity against Nrf2 is measured in the luminescent read.
Potency is read from the fitted curve at half-maximal effect.

Row | SMILES | Potency | activity change, negative = inhibition
1 | Cc1cc(C)cc(NS(=O)(=O)c2ccc(F)cc2)c1 | inactive | 
2 | CCc1nnc(NC(=O)C2CCCN2S(=O)(=O)c2ccccc2)s1 (stereo unspecified) | inactive | 
3 | O=C(Nc1nnc(-c2ccco2)o1)c1ccc(S(=O)(=O)N2CCOCC2)cc1 | inactive | 
4 | Cc1cc(Br)ccc1NC(=O)Cn1cnc2sc(C)c(S(=O)(=O)N3CCN(C)CC3)c2c1=O |  | 4.06% [at 9.27 µM] (inactive)
5 | CN(Cc1cnccn1)C(=O)c1cc(COc2cccc(C(F)(F)F)c2)on1 | inactive | 
6 | Cc1ccc(C(=O)OCC(=O)NCc2cc(C)c(O)c(C)c2)cc1S(=O)(=O)N1CCCCC1 | inactive | 
7 | N#Cc1nc(COc2ccc(-c3ccccc3)cc2)oc1NCc1cccnc1 | 13 µM (active) | 
8 | COc1ccc(CNC(=O)CCc2c(C)nn(-c3ccc(N4CCCC4)nn3)c2C)cc1 | inactive | 
9 | Cc1ccccc1Cn1nc(C)c(NC(=O)c2cc(-c3ccc(F)cc3)on2)c1C | inactive | 
10 | CCC(C(=O)Nc1cc(OC)ccc1OC)n1c(=O)c(C(F)(F)F)nc2ccccc21 (stereo unspecified) | inactive | 
11 | O=C(NCc1ccccc1CN1CCCC1)c1cccc(S(=O)(=O)Nc2ccc(F)cc2)c1 | inactive | 
12 | CC(C)Cc1cc(C(=O)Nc2cc(Br)ccc2O)no1 | inactive | 
13 | CN(C)c1ccc(C2N(C)C(=O)c3ccccc3N2C)cc1 (stereo unspecified) | inactive | 
14 | Cc1cc(C(=O)OCC(=O)N2C(C)CCCC2C)c2ccccc2n1 (stereo unspecified) | 18.4 µM (active) | 
15 | COc1ccc(N(C)C(=O)C2CCN(S(=O)(=O)c3cccc4nsnc34)CC2)cc1 | 8.2 µM (active) | 
16 | N#CCCN(C(=O)COC(=O)c1ccc2c(c1)OCCO2)c1ccccc1 | inactive | 
17 | O=C(Nc1cccc(S(=O)(=O)N2CCCC2)c1)c1cncc(Br)c1 | inactive | 
18 | CN(C(=O)c1cccc(NC(=O)C2CCN(C(=O)OC(C)(C)C)CC2)c1)C1CCC1 | inactive | 
19 | CSc1ncc(Cl)c(C(=O)Nc2ccc(S(=O)(=O)N3CCCC(C)C3)cc2)n1 (stereo unspecified) | inactive | 
20 | COc1ccc(-n2c(=O)c3sc4ccccc4c3n(CC(=O)Nc3cccc(C)c3)c2=O)cc1 | inactive | 
21 | COc1ccc(Cl)cc1NC(=O)CN(C)CC(=O)Nc1ccc2c(c1)OCO2 | inactive | 
22 | COc1cc(C(=O)OCC(=O)NC23CC4CC(CC(C4)C2)C3)cc(OC)c1OC | inactive | 
23 | O=C1OCC2=C1C(c1ccc(Cl)cc1)c1cc3c(cc1O2)OCO3 (stereo unspecified) | inactive | 

Row | SMILES | Potency | activity change, negative = inhibition
24 | CCNS(=O)(=O)c1ccc(CCC(=O)N2CCN(c3cc(Cl)ccc3C)CC2)cc1 | 8.2 µM (active) | 
25 | CCN1C[C@@H]2[C@@H]3C(=O)N(C)C(=O)[C@@H]3[C@](C)(C1=O)N2C(=O)c1ccccc1 | inactive | 
26 | COc1cc(C(=O)NNC(=O)c2ccc(S(=O)(=O)N3CCCCC3)cc2)cc(OC)c1OC | inactive | 
27 | Cc1ccc(-c2noc(CSc3nnc(-c4ccc(Cl)cc4)n3C)n2)cc1 | inactive | 
28 | CC(C)n1ncc2c(C(=O)NCc3ccccc3CN(C)C)cc(C3CC3)nc21 | inactive | 
29 | CCOc1ccc(S(=O)(=O)N2CCCCC2)cc1NC(=O)CN1CCCC1c1cccs1 (stereo unspecified) | 8.2 µM (active) | 
30 | Cc1ccc2onc(CC(=O)N3CCN(c4ccc(Cl)cc4)CC3)c2c1 | inactive | 
31 | Cc1ccc(C(=O)OCC(=O)N2CCCCCC2)cc1S(=O)(=O)N1CCOCC1 | inactive | 
32 | COc1ccc(-c2ccc3ncnc(NCc4cccs4)c3c2)cc1OC | inactive | 
33 | COc1cccc(C(=O)NC2CCN(C#N)CC2)c1 | inactive | 
34 | Cc1ccc(OCc2nc(C#N)c(N3CCCC3)o2)cc1 | inactive | 
35 | O=C(CCC(=O)N1CCN(S(=O)(=O)c2ccc(Cl)cc2)CC1)NCc1cccc(C(F)(F)F)c1 | 8.2 µM (active) | 
36 | O=C(Nc1ncc([N+](=O)[O-])s1)C1COc2ccccc2O1 (stereo unspecified) | 14.6 µM (active) | 
37 | COc1ccc(Cl)cc1-n1c(C)cc(C(=O)OCC(=O)N2CC(=O)Nc3ccccc32)c1C | 18.4 µM (active) | 
38 | Cn1c(=O)n(C)c2cc(S(=O)(=O)Nc3ccc(F)cc3)ccc21 | 9.2 µM (active) | 
39 | O=C(COC(=O)C1CCCO1)Nc1nc(-c2ccc(F)cc2)cs1 (stereo unspecified) | inactive | 
40 | COc1ccc(COC(=O)c2ccc(Cl)c(S(=O)(=O)N3CCOCC3)c2)cc1F | inactive | 
41 | Cc1ccc(F)cc1NC(=O)CCSc1nc(-c2ccco2)cc(C(F)(F)F)n1 | inactive | 
42 | Cc1ccc(-c2ccc(=O)n(Cc3ccc(F)cc3Cl)n2)cc1 | inactive | 
43 | CC[C@]12c3[nH]c4cc(CCC(=O)N(C)C)ccc4c3CCN1C(=O)[C@@H](CC(=O)NCC13CC4CC(CC(C4)C1)C3)C[C@@H]2C(=O)N1CCN(C(=O)C2CC2)CC1 | inactive | 
44 | CN(C)c1nc(N)nc(CSc2ccccn2)n1 | inactive | 
45 | COc1ccc(C2=Nn3c(nnc3-c3ccccc3O)SC2)cc1 | inactive | 
46 | COc1ccc(S(=O)(=O)Nc2ccc3cn[nH]c3c2)cc1[N+](=O)[O-] | inactive | 

Row | SMILES | Potency | activity change, negative = inhibition
47 | CC(Sc1oc(-c2ccco2)nc1S(=O)(=O)c1ccc(Br)cc1)c1ccccc1 (stereo unspecified) |  | 8.26% [at 9.27 µM] (inactive)
48 | COc1cc(OC)cc(-c2c(C#Cc3ccsc3)c3cc(-c4ccc(OC)cc4F)ccc3n2C)c1 | inactive | 
49 | COc1ccc(NS(=O)(=O)c2cc(C(=O)Nc3ccccc3C(=O)O)ccc2C)cc1 | inactive | 
50 | CCOc1ccc(N2C(=O)CC(N(O)c3ccccc3)C2=O)cc1 (stereo unspecified) | inactive | 
51 | C#CCOc1ccc(C2CC(=O)Nc3c2c(C)nn3-c2nc(C)cc(C)n2)cc1 (stereo unspecified) | inactive | 
52 | NC1=NOC(=O)C1C1CCCCC1 (stereo unspecified) | inactive | 
53 | CC(=O)Nc1ccc(NC(=O)C2CCCN(S(=O)(=O)c3ccc(Cl)cc3)C2)cc1 (stereo unspecified) | inactive | 
54 | CCOC(=O)N1CCc2c(sc3c2c(=O)n(-c2ccc(CC)cc2)c(=O)n3C)C1 | inactive | 
55 | CCn1cc(C(=O)N2CCN(c3cc(C)ccc3C)CC2)c(=O)c2cc(S(=O)(=O)N(C)C3CCCCC3)ccc21 | 23.1 µM (active) | 
56 | Cc1nc2c(-c3ccccc3)c(C)[nH]n2c(=O)c1Cl | 20.6 µM (active) | 
57 | OCCCNc1nccc(-c2cc(Nc3cccc(Cl)c3)ncn2)n1 | 2.06 µM (active) | 
58 | COc1ccc(-c2nc(=N)sn2-c2ccccc2)cc1 | inactive | 
59 | Cc1ccc(OCC(=O)NCCCNC(=O)c2ccco2)cc1C | inactive | 
60 | O=C(c1cc(C(=O)N2CCN(c3ccc(F)cc3)CC2)cc([N+](=O)[O-])c1)N1CCN(c2ccc(F)cc2)CC1 | 18.4 µM (active) | 
61 | COc1ccc(CCNC(=O)CCCCn2c(=O)c3ccccc3n(Cc3ccccc3)c2=O)cc1OC | inactive | 
62 | CCN(CC)CCCC(C)n1c2nc(=O)[nH]c(=O)c-2nc2cc(Cl)ccc21 (stereo unspecified) | 20.6 µM (active) | 
63 | O=S(=O)(Nc1ccccn1)c1ccc(Oc2ccccc2)cc1 | inactive | 
64 | COCCNC(=O)CSc1nc(-c2ccccc2)[nH]c1-c1ccc(C)cc1 | inactive | 
65 | COC(=O)c1ccccc1NC(=O)Cn1c(=O)cc(C)c2c(C)nn(-c3cccc(Cl)c3C)c21 | inactive | 
66 | COc1cc(OC)cc(-c2c(-c3ccc(F)cc3)c3cc(-c4ccc5cc[nH]c5c4)ccc3n2C)c1 | inactive | 
67 | CCn1c(C(=O)Nc2cc(Cl)ccc2C)cc2sc(Cl)cc21 | inactive | 
68 | CC(=O)c1ccc(NC(=O)CCc2nc(-c3ccc(C)cc3)no2)cc1 | inactive | 
69 | Brc1nc2ncnc(NCc3ccco3)c2[nH]1 | inactive | 

Row | SMILES | Potency | activity change, negative = inhibition
70 | CCOc1cc(N2CCOCC2)c(OCC)cc1NC(=O)COc1cccc(Cl)c1 | inactive | 
71 | CC(C)NC(=O)C1CCC(Cn2c(=O)c3sccc3n(Cc3ccc(F)cc3)c2=O)CC1 (stereo unspecified) | inactive | 
72 | COc1ccc(CNC(=O)CSCc2nc(-c3ccccc3F)oc2C)cc1 | inactive | 
73 | COc1ccccc1CNC(=O)CCn1c(=O)sc2ccccc21 | inactive | 
74 | CC(C)NC(=S)N1CCN(C(c2ccccc2)c2ccccc2)CC1 | inactive | 
75 | Cc1c(C(=O)N/N=C/c2ccccc2)[nH]c2c([N+](=O)[O-])cccc12 | inactive | 
76 | OC[C@@H]1O[C@H](n2cnc3c(SCc4ccccc4)ncnc32)[C@H](O)[C@H]1O | inactive | 
77 | COc1cccc(-c2nnc3n(CCc4ccccc4)c(=O)c4ccccc4n23)c1O | inactive | 
78 | COc1cc(CC(=O)Nc2nc(-c3ccc(F)c(F)c3)cs2)cc(OC)c1OC | 11.6 µM (active) | 
79 | O=C(NCCCNc1ccc([N+](=O)[O-])cc1Cl)c1ccccc1F | inactive | 
80 | CCN(CC)S(=O)(=O)c1ccc(N2CCCC2)c(NC(=O)c2ccc([N+](=O)[O-])o2)c1 | inactive | 
81 | CC1CCN(C(=O)c2cc3nc(C4CC4)cc(C(F)(F)F)n3n2)CC1 | 18.4 µM (active) | 
82 | COc1ccc2[nH]c3nc(SCC(=O)NC4CC4)nnc3c2c1 | inactive | 
83 | N#Cc1ccc(C(=O)Nc2nc(-c3cccs3)c(C(=O)C(F)(F)F)s2)cc1 | 5.17 µM (active) | 
84 | O=C(NCc1cccs1)C1CCN(S(=O)(=O)c2ccc3c(c2)OCCO3)CC1 | inactive | 
85 | CC(C)(C)C(=O)Nc1ccc(C(=O)N/N=C/c2ccccc2OC(=O)c2ccc(Cl)cc2Cl)cc1 | 13 µM (active) | 
86 | O=C(C1CCCN(S(=O)(=O)c2ccccc2)C1)N1CCN(c2ccc(F)cc2)CC1 (stereo unspecified) | 23.1 µM (active) | 
87 | CC(C)(CNC(=O)Cc1ccc(Cl)cc1Cl)N1CCOCC1 | inactive | 
88 | COc1cccc(CNCCSc2nnnn2C)c1OCc1ccccc1Cl | inactive | 
89 | O=C(CNC1CCCCC1)NCC1(c2ccccc2)CCCC1 | inactive | 
90 | COc1ccc(CC(=O)Nc2ccc3c(c2)CCC3)cc1S(=O)(=O)N1CCOCC1 | inactive | 
91 | Cc1cccc(-n2c(SCC(N)=O)nc3c(oc4ccccc43)c2=O)c1 | inactive | 
